# In all, about 39,000 compounds went through this assay and about 3,300 (8.5%) were called active. What follows is part of a selection rich in actives, with near analogues and random picks from the rest.
# System: HepG2
# Assay: cytotoxicity call (relative viability < 0.9)
# Conditions: 10 µM
row,SMILES,cytotoxicity call
1,COCCCNC(=O)[C@@]1(Cc2ccccc2CN=[N+]=[N-])N=C(c2ccc(OCCCO)cc2)O[C@H]1c1ccccc1CN=[N+]=[N-],active
2,Nc1ccc(-c2ccccc2)cc1,inactive
3,CC[C@@]1(O)C[C@H](O[C@H]2C[C@H](N(C)C)[C@H](O)[C@H](C)O2)c2c(cc3c(c2O)C(=O)c2c(O)ccc(O)c2C3=O)[C@H]1C(=O)OC,active
4,O=C(Cc1ccccc1)c1ccccc1,inactive
5,NNc1ccn([C@@H]2O[C@H](CO)[C@@H](O)[C@H]2O)c(=O)n1,inactive
6,O=C(c1ccccc1)C12CN3CN(CN(C3)C1)C2,inactive
7,NCCNC[C@@H](N)CCCNC(N)=N[N+](=O)[O-].O=CC(F)(F)F,inactive
8,CC12CCC(=O)C=C1C=CC1C2CCC2(C)C1CCC2(O)CCC(=O)[O-].[K+] (configuration not stated),inactive
9,Cl.N=C(N)NN,inactive
10,N[C@H]1Cc2ccccc2[C@@H]1O,inactive
11,O=C(O)CC[N+](=O)[O-],inactive
12,C[C@H](CO)N1C[C@H](C)[C@H](CN(C)C(=O)Oc2ccccc2)OCc2ccccc2-c2c(n(C)c3ccccc23)C1=O,inactive
13,C=C(CCCCCCCCCCCCCCCC)OOC[C@@H](COP(=O)(ON)O[C@@H]1[C@H](O)[C@H](O)[C@@H](OP(=O)(O)ON)[C@H](OP(=O)(O)ON)[C@H]1O)OOC(=C)CC/C=C/C/C=C/C/C=C/C/C=C/CCCCC (some centres not stated),active
14,Cc1ccc(OC(=O)N(C)C[C@@H]2OCc3ccccc3-c3c(n(C)c4ccccc34)C(=O)N([C@@H](C)CO)C[C@H]2C)cc1,inactive
15,CCC(C)C(=O)OC1CC2(C)C(c3ccoc3)OC(=O)CC23OC2(C)OC34C(OC(C)=O)C3(O)C(OC(=O)C5(C)OC5C)C5(C)CC3(O)C(C)(C5CC(=O)OC)C14O2 (configuration not stated),inactive
16,COC(=O)CC1=C(C(=O)OC)[C@]2(C(=O)Nc3ccccc32)C(C(=O)OC)C(=N)O1 (some centres not stated),inactive
17,O=C1C[C@H](c2ccccc2)[C@@H]2CNCCN12,inactive
18,CC=C(C)C(=O)OC1CCC2(C)C3CCC4C5(O)CC(O)C6(O)C(CN7CC(C)CCC7C6(C)O)C5(O)CC42OC13O.Cl (configuration not stated),inactive
19,CC(C)Oc1ccccc1CCN,inactive
20,O[C@H]1[C@H]2[C@H](O)CCCN2C[C@H]1O,inactive
21,C[C@@H]1C(=O)NC[C@H]2CN(CC3CC3)C[C@@H]21,inactive
22,COc1ccc(C=O)cc1,inactive
23,C1CCN2C(C3N4CCCCN34)N2C1 (configuration not stated),inactive
24,c1cnc(N2CCOC[C@@]3(CCCNC3)C2)cn1,inactive
25,O=c1[nH]c2ccccc2n1C1CCN(CCCC(c2ccc(F)cc2)c2ccc(F)cc2)CC1,active

row,SMILES,cytotoxicity call
1,CC1(C)C(O)CC(O)C2(C)C1CC(=O)C1(C)C2CCC2(C)C(c3ccoc3)OC(=O)C3OC321 (configuration not stated),inactive
2,C[C@H]1CN([C@@H](C)CO)C(=O)CCCn2cc(nn2)CO[C@H]1CN(C)C(=O)Oc1cccc2ccccc12,inactive
3,CCn1cc2nc(N3CCNCC3)[nH]cc-2c1=O,inactive
4,Oc1ccc(Cl)cc1,inactive
5,CNCC(=O)c1ccc(O)cc1,inactive
6,C[C@]12CC/C(=N\OCCN)C[C@@H]1C(=O)C[C@@H]1[C@@H]2CC[C@]2(C)C(=O)CC[C@@H]12,inactive
7,Cc1c(N)nc([C@H](CC(N)=O)NC[C@@H](N)C(N)=O)nc1C(=O)N[C@H](C(=O)N[C@@H](C)[C@H](O)[C@@H](C)C(=O)N[C@@H](C(=O)NCCc1nc(-c2nc(C(=O)NCCC[S+](C)C)cs2)cs1)[C@@H](C)O)[C@@H](O[C@H]1O[C@H](CO)[C@H](O)[C@@H](O)[C@H]1O[C@H]1O[C@H](CO)[C@@H](O)[C@H](OC(N)=O)[C@@H]1O)c1c[nH]cn1,inactive
8,CCNC1(c2cccs2)CCCCC1=O.Cl (configuration not stated),inactive
9,C[C@@H](N)Cc1ccco1,inactive
10,CN1C(=O)/C(=C/c2cn(CC(=O)N3CCOCC3)c3ccccc23)C(=O)NC1=S,inactive
11,CN1CC2(CNC2)OCCS1(=O)=O,inactive
12,CCCCS(=O)(=O)N1C[C@H]2CNC[C@@H]2C1,inactive
13,CN1CCN(CC2CC2)C(=O)C12CCNCC2,inactive
14,Nc1ncccc1CN1CC[C@]2(CC(=O)NC2=O)C1,inactive
15,CC[C@@H](C)C(=O)O[C@H]1[C@H](O)[C@H]2[C@@H](CN3C[C@@H](C)CC[C@@H]3[C@@]2(C)O)[C@H]2C[C@]34O[C@]5(O)[C@@H](OC(=O)[C@@](C)(O)CC)CC[C@@]3(C)[C@@H]5[C@@H](OC(C)=O)[C@@H](OC(C)=O)[C@@H]4[C@@]21O,inactive
16,CC(C)N1CCO[C@H]2CN(C(=O)N(C)C)C[C@@H]21,inactive
17,[N-]=[N+]=NCc1ccccc1C[C@]1(C(=O)N2CCCCC2)N=C(c2ccc(OCCCO)cc2)O[C@H]1c1ccccc1N=[N+]=[N-],active
18,C[C@H](CO)N1C[C@H](C)[C@H](CN(C)C(=O)Oc2cccc3ccccc23)OCc2cnnn2CCCC1=O,inactive
19,CC(=O)N1CCCC[C@]12CCNC2,inactive
20,c1csc(N2CCNCC2)n1,inactive
21,C[C@@H]1CC[C@@]2(OC1)O[C@H]1C[C@H]3[C@@H]4CC=C5C[C@@H](O[C@@H]6O[C@H](CO)[C@@H](O[C@@H]7O[C@@H](C)[C@H](O)[C@@H](O)[C@H]7O)[C@H](O)[C@H]6O[C@@H]6O[C@@H](C)[C@H](O)[C@@H](O)[C@H]6O)CC[C@]5(C)[C@H]4CC[C@]3(C)[C@H]1[C@@H]2C,active
22,O=C(O)C=CC(=O)O.c1ccc2nc(N3CCNCC3)ccc2c1,active
23,O=C1C=CC(=O)c2c(O)cccc21,active
24,CC(C)C[C@H](NC(=O)[C@H](CO)NC(=O)CNC(=O)[C@H](CC(C)C)NC(=O)[C@H](CCC(=O)O)NC(=O)[C@H](Cc1ccc(O)cc1)NC(=O)[C@H](CO)NC(=O)[C@H](CC(N)=O)NC(=O)[C@H](Cc1ccccc1)NC(=O)[C@H](CO)NC(=O)[C@@H](N)CSSC[C@H](N)C(=O)N[C@@H](Cc1ccc(O)cc1)C(=O)NCC(=O)N[C@@H](CCCNC(=N)N)C(=O)N[C@@H](CCCCN)C(=O)N[C@@H](CCCCN)C(=O)N[C@@H](CCCNC(=N)N)C(=O)N[C@@H](CCCNC(=N)N)C(=O)N[C@@H](CCC(N)=O)C(=O)N[C@@H](CCCNC(=N)N)C(=O)N[C@@H](CCCNC(=N)N)C(=O)N[C@@H](CCCNC(=N)N)C(=O)O)C(=O)O,inactive
25,N#CCCN1CCCC2(CCCC2)C1,inactive

row,SMILES,cytotoxicity call
1,Clc1nc(N2CCNCC2)c2[nH]cnc2n1,inactive
2,CC(=O)OC1C(=O)C2(C)C(O)CC3OCC3(OC(C)=O)C2C(OC(=O)c2ccccc2)C2(O)CC(O)C(C)=C1C2(C)C (configuration not stated),active
3,NNc1ccn([C@H]2O[C@@H](CO)[C@@H](O)[C@@H]2O)c(=O)n1,inactive
4,C1CC2(CCN1)OCCO2,inactive
5,CC1OC(OC2CCC3(C=O)C4CCC5(C)C(C6=CC(=O)OC6)CCC5(O)C4CCC3(O)C2)C(O)C(O)C1O (configuration not stated),active
6,CSC1=NN1c1cc(C)nc(N)n1,inactive
7,O=C(O)C[C@@H]1CC[C@H]2NC[C@H](O)COC[C@@H]2O1,inactive
8,CCCC(=O)O[C@H]1CN2CC[C@H](O)[C@@H]2[C@@H](O)[C@@H]1O,inactive
9,O=C1NCN(c2ccccc2)C12CCNCC2,inactive
10,Clc1ccc(Cl)cc1,inactive
11,NC(=O)[C@H]1CNC(=O)C1,inactive
12,CC12C=CC(=O)C=C1CCC1C2CCC2(C)C(=O)CCC12 (configuration not stated),inactive
13,C[C@H](CO)N1C[C@H](C)[C@@H](CN(C)C(=O)Oc2cccc3ccccc23)OCc2cnnn2CCCC1=O,inactive
14,Cc1cc([N+](=O)[O-])cnc1N1CCNCC1,inactive
15,Oc1ccc(Cl)cc1Cc1cc(Cl)ccc1O,active
16,CNC1C(O)C(OC2C(N)CC(N)C(OC3OC(C(C)O)C(O)C(O)C3N)C2O)OCC1(C)O (configuration not stated),inactive
17,Cc1ccc(CC2(N)CC2)cc1,inactive
18,C[C@@]12C(=O)OC(=O)[C@]1(C)[C@H]1CC[C@@H]2O1,active
19,CC(C(O)c1ccccc1)N(C)C (configuration not stated),inactive
20,C=C(C)c1cc2cc(C(C)=O)c(O)cc2o1,active
21,Cc1ccc(OC(=O)N(C)C[C@H]2OCc3ccccc3-c3c(n(C)c4ccccc34)C(=O)N([C@@H](C)CO)C[C@@H]2C)cc1,active
22,CCC(C(=O)[O-])C1CCC(C)C(C(C)C(O)C(C)C(=O)C(CC)C2OC3(C=CC(O)C4(CCC(C)(C5CCC(O)(CC)C(C)O5)O4)O3)C(C)CC2C)O1.[Na+] (configuration not stated),active
23,CO/C1=C\C(C)=C\[C@@H](C)[C@@H](O)[C@@H](C)C/C(C)=C/C=C/[C@H](OC)[C@@H]([C@@H](C)[C@@H](O)[C@H](C)C(=O)/C=C/[C@H](C)[C@H](O)C(C)C)OC1=O,inactive
24,Cn1ncnc2c(=O)n(C)c(=O)nc1-2,active
25,C[C@H]1CN([C@@H](C)CO)C(=O)CCCn2nncc2CO[C@H]1CN(C)C(=O)Oc1ccc2ccccc2c1,inactive

row,SMILES,cytotoxicity call
1,COc1cccc(C2(N)CCCC2)c1,inactive
2,N[C@H]1CNC(=O)C1,inactive
3,C[N+](C)(C)C[C@H]1CCC[C@@H]1O,inactive
4,Cc1ccc(C[C@H]2CCCN2)cc1C,inactive
5,Cc1cc(O)ccc1Cl,active
6,NC(N)=NOCC[C@H](N)C(=O)O,inactive
7,C[C@@H]1CN([C@H](C)CO)C(=O)CCCn2nncc2CO[C@@H]1CN(C)C(=O)Oc1ccc2ccccc2c1,inactive
8,NCCc1ccc(S(=O)(=O)F)cc1,inactive
9,C[C@@H]1CN([C@H](C)CO)C(=O)CCCn2cc(nn2)CO[C@@H]1CN(C)C(=O)Oc1ccc2ccccc2c1,inactive
10,COc1ccc(CCN)cc1OC,inactive
11,OCC(O)C1OC2OC(C(Cl)(Cl)Cl)OC2C1O (configuration not stated),inactive
12,CC(C)C12CN3CCN(CC(C3)C1=O)C2,inactive
13,CC(=O)N[C@@H]1[C@H](O[C@@H]2O[C@H](C[C@@H](O)[C@H]3O[C@@H](n4ccc(=O)[nH]c4=O)[C@H](O)[C@@H]3O)[C@H](O)[C@H](O)[C@H]2NC(=O)/C=C/CCCCCCCCC(C)C)O[C@@H](CO)[C@H](O)[C@H]1O,active
14,CC1=C2C3OC(=O)C(C)C3CCC2(C)C=CC1=O (configuration not stated),inactive
15,COc1ccc(OC(=O)N(C)C[C@H]2OCc3ccccc3-c3c(n(C)c4ccccc34)C(=O)N([C@@H](C)CO)C[C@H]2C)cc1,inactive
16,CC(=O)OCC1=C2C(=O)[O][Zn][O]C(=O)[C@@H](N)CCCC(=O)N[C@@H]3C(=O)N2[C@@H]3SC1,inactive
17,CCC1(O)CC(O)c2c(cc3c(c2O)C(=O)c2c(O)ccc(O)c2C3=O)C1C(=O)OC (configuration not stated),inactive
18,O.O.O.O=C([O-])C1[O][Sb]2[O]C(=O)C([O]2)C(C(=O)[O-])[O][Sb]2[O]C(=O)C1[O]2.[K+].[K+] (configuration not stated),active
19,O=C1CC(=O)N(Cc2ccccc2)C(=O)N1,inactive
20,N=C(N)NO,inactive
21,COc1ccc2cc(CCN)c(=O)[nH]c2c1,inactive
22,Cc1[nH]c2ccc(O)cc2c1CCN,inactive
